This passage reports activity change, positive = activation results from PubChem BioAssay (Tox21).

Each structure is given as a SMILES string. A number with no mark means an inactive call. The call rests on the fitted dose curve.
On the % scale 0 is the no-effect control and ±100 the full control effect.

The assay in a line: qHTS assay to identify small molecule agonists of the estrogen related receptor (ERR) signaling pathway from Tox21 library (AID 1224849). Further: nearly all actives have a fitted effect of over 15% in size. The note with it: ERR reporter cell line, ONE-Glo luciferase, 18 h; at 92.4 µM (top of the series) unless noted. An excerpt:
National Center for Advancing Translational Sciences [NCATS]
NIH Chemical Genomics Center [NCGC]
U.S. Environmental Protection Agency [EPA]
National Institutes of Environmental Health Sciences [NIEHS]
National Toxicology Program [NTP]
Estrogen related receptors (ERRs), the first orphan nuclear receptors discovered, play an important role in the control of cellular energy metabolism. ERRs are required for high-energy production in response to the environmental challenges. ERR-alpha was also identified as an adverse marker for breast cancer progression; ERR-alpha-positive tumors have a poor prognosis. To screen and to identify environmental compounds that perturb the ERR signaling pathways could provide valuable information for potential therapeutic or preventive measures in the treatment of metabolic disease. For identifying ERR agonists, ERR cell line (provided by NTP) has been used to screen Tox21 10K library.
The ERR cells were dispensed at 2,000 cells/5 ul/well in 1536-well white plates using a Multidrop dispenser. After the assay plates were incubated at a 37 C/5% CO2 incubator for 6 hours, 23 nL of compounds dissolved in DMSO, positive and negative controls or DMSO only was transferred to the assay plate by a pin tool. The plates were incubated at 37 C for 18 hours. 4 ul/well of One-Glo reagent was added into the assay plates using a Flying Reagent Dispenser. After 30-minute incubation at room temperature, the luminescence intensity in the plates was measured using a ViewLux plate reader.
(Quantitative high-throughput screening tests each substance at several concentrations.)
Turning to `Cc1ccc(/C=N/n2c(-c3ccccc3)csc2=S)cc1`, the activity change, positive = activation was 4.75% [at 42.5 µM].

Take `[O]=[Bi]`: the activity change, positive = activation was -10.5% [at 8.39 µM]. For `COc1cc2ncnc(Nc3ccc(F)c(Cl)c3)c2cc1OCCCN1CCOCC1` the value was -47.8% [at 42.5 µM]; for `CCOC(=O)[C@@H](C)Oc1ccc(Oc2nc3ccc(Cl)cc3o2)cc1`, -39.1%. For `Cc1nc2ccccn2c(=O)c1CCN1CCC(C(=O)c2ccc(F)cc2)CC1` the value was -25.4% [at 42.5 µM]; for `CO/N=C1\CN(c2nc3c(cc2F)c(=O)c(C(=O)O)cn3C2CC2)CC1CN` (stereo not given), -26.9% [at 42.5 µM]; for `CC(=O)Oc1ccc2c(c1)CC[C@@H]1[C@@H]2CC[C@]2(C)[C@@H](O)CC[C@@H]12`, -29.3% [at 42.5 µM].

For the compound `CC(=O)OCC(=O)[C@H]1CC[C@H]2[C@@H]3CCC4=CC(=O)CC[C@]4(C)[C@H]3CC[C@]12C`, the activity change, positive = activation is -35.1% [at 42.5 µM]. Consider `C=CC(C)(O)CCCC(C)CCCC(C)CCCC(C)C` (stereo not given), for which the activity change, positive = activation is -0.948%. With `CCCCC1C(=O)N(c2ccccc2)N(c2ccc(O)cc2)C1=O` (stereo not given), the activity change, positive = activation was -65.4% [at 42.5 µM]. For `COCCOC` the value was -69.9%.

As to `Oc1cc(O)c(Cl)cc1Cl`, the activity change, positive = activation was -14.1%. `c1ccc(COCc2ccccc2)cc1`: the activity change, positive = activation is 0.496%.

Turning to `C1COCO1`, the activity change, positive = activation is -2.3%. With `C[C@]12CCC(=O)C=C1C=C[C@@H]1[C@@H]2CC[C@@]2(C)[C@H]1CC[C@@]21CCC(=O)O1`, the activity change, positive = activation is -28.3% [at 42.5 µM]. For `CCCc1c(OCCCOc2ccc(OCC(=O)O)cc2)ccc(C(C)=O)c1O`, the activity change, positive = activation was -8.13%. For `CC(C)(C)CC(C)(C)c1ccc(OCCO)cc1` the value was -58.8%; for `NC(=O)Nc1ccc(Cl)cc1`, 0.227%.

Turning to `CCCCCCCCCCCCCCCCBr`, the activity change, positive = activation was 4.62% [at 19 µM].

As for `CCCOc1ccc(S(=O)(=O)N2CCN(CC)CC2)cc1-c1nc2c(CC)n(Cc3ccccn3)nc2c(=O)[nH]1`, the activity change, positive = activation is -21.4%. For `CCCCCCOC(=O)C(C)C` the value was 7.77%; for `CN1C(=O)CC(C)(c2ccccc2)C1=O` (stereo not given), 2.7% [at 42.5 µM]. For `c1cnc2c(n1)CCCC2` the value was 3.42%.

For the compound `c1cc[c]([Bi]([c]2ccccc2)[c]2ccccc2)cc1`, the activity change, positive = activation was -40.9%. Regarding `Cc1nccn1-c1ccc(Sc2cccc(C3(C(N)=O)CCOCC3)c2)cc1`, the activity change, positive = activation is -58%. For `CC[C@H](NC(=O)c1cc(F)ccc1NS(=O)(=O)c1cccc2cccnc12)c1ccccc1` the value was -48.4%. For `COc1ccc(CCC(=O)c2c(O)cc(O[C@@H]3O[C@H](CO)[C@@H](O)[C@H](O)[C@H]3O[C@@H]3O[C@@H](C)[C@H](O)[C@@H](O)[C@H]3O)cc2O)cc1O` the value was 1.69%; for `Cc1ccc(Nc2nccc(N(C)c3ccc4c(C)n(C)nc4c3)n2)cc1S(N)(=O)=O`, -54.4% [at 42.5 µM]. For `CC(C)c1nnc2ccc(-c3ocnc3-c3cc(F)ccc3F)cn12` the value was -31.4%. For `CCCCC(=O)O[C@]1(C(=O)CO)[C@@H](C)C[C@H]2[C@@H]3CCC4=CC(=O)C=C[C@]4(C)[C@@]3(F)[C@@H](O)C[C@@]21C`, the activity change, positive = activation was -45.4%. For `CCOC(=O)c1ccccc1OC` the value was -0.575%.

Regarding `COc1cc2c(N3CCN(C(=O)Nc4ccc(OC(C)C)cc4)CC3)ncnc2cc1OCCCN1CCCCC1`, the activity change, positive = activation is -32.4% [at 42.5 µM].

As to `CC(COc1ccc(C(C)(C)C)cc1)OS(=O)OCCCl` (stereo not given), the activity change, positive = activation was -72.8%. For `CN1CCN(CCCN2c3ccccc3Sc3ccc(S(=O)(=O)N(C)C)cc32)CC1` the value was -33.1% [at 42.5 µM]; for `CC(C)(O)c1ccccc1CC[C@@H](SCC1(CC(=O)O)CC1)c1cccc(/C=C/c2ccc3ccc(Cl)cc3n2)c1`, 1.93% [at 42.5 µM]; for `CCCCCCCCSCCO`, -3.95%. For `COC(=O)c1cc(S(N)(=O)=O)ccc1OC` the value was -0.548% [at 42.5 µM]. For `CN1Cc2cc(C(=O)N3CCC(C4CCNCC4)CC3)ccc2N[C@@H](CC(=O)O)C1=O` the value was 7.88% [at 42.5 µM]. With `CC#N`, the activity change, positive = activation is 6.68%. As for `COC(=O)c1cc(Cl)ccc1NS(=O)(=O)C(F)(F)F`, the activity change, positive = activation is 6.47% [at 42.5 µM].
